Test results published in the supplement of paper PMC10849652.
The full data set covers some 8,800 targets. This sample favours those with a hit. About 0.5% of all pairs of compound and target were hits. A number with no mark means an inactive call.

Experiments:
Experiment in all cases: log2 fold change, soluble protein after heating vs DMSO (PISA); higher = thermal stabilisation; K562 lysate, 10 uM; active = over 0.2 and 3.5 SD of the protein, either way, in both replicates (recomputed)
[1] = compound: CCCS(=O)(=O)Nc1ccc(F)c(C(=O)c2c[nH]c3ncc(-c4ccc(Cl)cc4)cc23)c1F [vemurafenib]
In short: (§1)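 Pellets of K562 cells were dounce-homogenised in PBS pH 7.4 with 1 mM MgCl2, and the crude extract was held at 1 mg/mL protein for a 30 min treatment with 10 μM compound. Aliquots were heated for 3 min over 48°C-58°C and pooled before NP-40 was added to 0.5% at 4°C. The supernatant from 21,000xg for 90 min was quantified by TMTpro 16plex LC-MS/MS with channel sums equalised. Values are reported from duplicates as log-two fold change in thermal stability relative to solvent controls.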

[2] = compound: CCCS(=O)(=O)Nc1ccc(F)c(C(=O)c2c[nH]c3ncc(Cl)cc23)c1F
In short: as §1

[3] = compound: CCN(CCCOc1ccc2c(Nc3cc(CC(=O)Nc4cccc(F)c4)[nH]n3)ncnc2c1)CCOP(=O)(O)O [barasertib]
In short: as §1

[4] = compound: CC[C@@H]1C(=O)N(C)c2cnc(Nc3ccc(C(=O)NC4CCN(C)CC4)cc3OC)nc2N1C1CCCC1
In short: as §1

[5] = compound: CC[C@@H]1C(=O)N(C)c2cnc(Nc3ccc(C(=O)N[C@H]4CC[C@H](N5CCN(CC6CC6)CC5)CC4)cc3OC)nc2N1C(C)C [volasertib]
In short: as §1

[6] = compound: CCn1c(C(=O)N(C2CC2)C2CC2)cc2c3c(ncn3C)c(Nc3cc(C)n(C)n3)nc21
In short: as §1

[7] = compound: CCn1cc(-c2ccnc3[nH]c(-c4cccc(CN(C)C)c4)cc23)c(-c2ccc(NC(=O)N(C)C)cc2)n1
In short: as §1

[8] = compound: CN1CCC(CNc2ccc3ncc(-c4cccc(OC(F)(F)F)c4)n3n2)CC1
In short: as §1

[9] = compound: CN1CCN(CCOc2cc(OC3CCOCC3)c3c(Nc4c(Cl)ccc5c4OCO5)ncnc3c2)CC1 [saracatinib]
In short: as §1

[10] = compound: CN1CCN(c2nc(C3=C(c4c[nH]c5ccccc45)C(=O)NC3=O)c3ccccc3n2)CC1 [sotrastaurin]
In short: as §1

[11] = compound: CN1CC[C@H](c2c(O)cc(O)c3c(=O)cc(-c4ccccc4Cl)oc23)[C@H](O)C1 [alvocidib]
In short: as §1

[12] = compound: CN1CCc2c(c3ccccc3n2Cc2ccc(C(=O)NO)cc2)C1 [Tubastatin A]
In short: as §1

[13] = compound: CNC(=O)C1=CC=CC=C1NC2=NC(=NC=C2Cl)NC3=C(C=C(C=C3)N4CCOCC4)OC
In short: as §1

[14] = compound: CNC(=O)c1ccc(Nc2ncc(C(F)(F)F)c(NCc3nccnc3N(C)S(C)(=O)=O)n2)cc1 [defactinib]
In short: as §1

[15] = compound: CNc1nc(-c2ccc3c(N)n[nH]c3c2)cc(N2C[C@@H](C(=O)NC3CCCCC3)CC[C@H]2C)n1
In short: as §1

[16] = compound: COC(=O)N[C@@H](C)CNc1nccc(-c2cn(C(C)C)nc2-c2cc(Cl)cc(NS(C)(=O)=O)c2F)n1 [encorafenib]
In short: as §1

[17] = compound: COC(=O)[C@H](CCSC)NC(=O)C1=C(C=C(C=C1)NC[C@H](CS)N)C2=CC=CC=C2
In short: as §1

[18] = compound: COc1cc(Nc2ncc3c(n2)-c2ccc(Cl)cc2C(c2c(F)cccc2OC)=NC3)ccc1C(=O)O [alisertib]
In short: as §1

[19] = compound: COc1cc2nc(-c3cc(F)ccc3O)nc(N[C@@H]3CNC[C@H]3C(C)(C)O)c2cc1OC
In short: as §1

[20] = compound: COc1cc2ncnc(Nc3ccc(F)c(Cl)c3)c2cc1OCCCN1CCOCC1 [gefitinib]
In short: as §1

Chain of UniProt P40227 (P40227 whole entry, looked up): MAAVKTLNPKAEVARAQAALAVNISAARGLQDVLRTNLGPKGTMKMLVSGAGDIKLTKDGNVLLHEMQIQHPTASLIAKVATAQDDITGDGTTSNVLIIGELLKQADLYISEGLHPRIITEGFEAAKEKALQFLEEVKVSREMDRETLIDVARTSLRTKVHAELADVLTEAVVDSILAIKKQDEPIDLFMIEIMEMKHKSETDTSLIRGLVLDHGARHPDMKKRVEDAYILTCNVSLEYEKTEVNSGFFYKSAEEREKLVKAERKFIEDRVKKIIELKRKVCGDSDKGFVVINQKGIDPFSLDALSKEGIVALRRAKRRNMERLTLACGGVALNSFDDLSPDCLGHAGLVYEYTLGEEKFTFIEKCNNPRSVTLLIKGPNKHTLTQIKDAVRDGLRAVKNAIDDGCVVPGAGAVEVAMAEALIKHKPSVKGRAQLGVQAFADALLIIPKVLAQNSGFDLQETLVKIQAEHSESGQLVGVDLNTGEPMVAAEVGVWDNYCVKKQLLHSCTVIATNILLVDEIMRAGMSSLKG
Chain of UniProt O43861 (O43861 whole entry, looked up): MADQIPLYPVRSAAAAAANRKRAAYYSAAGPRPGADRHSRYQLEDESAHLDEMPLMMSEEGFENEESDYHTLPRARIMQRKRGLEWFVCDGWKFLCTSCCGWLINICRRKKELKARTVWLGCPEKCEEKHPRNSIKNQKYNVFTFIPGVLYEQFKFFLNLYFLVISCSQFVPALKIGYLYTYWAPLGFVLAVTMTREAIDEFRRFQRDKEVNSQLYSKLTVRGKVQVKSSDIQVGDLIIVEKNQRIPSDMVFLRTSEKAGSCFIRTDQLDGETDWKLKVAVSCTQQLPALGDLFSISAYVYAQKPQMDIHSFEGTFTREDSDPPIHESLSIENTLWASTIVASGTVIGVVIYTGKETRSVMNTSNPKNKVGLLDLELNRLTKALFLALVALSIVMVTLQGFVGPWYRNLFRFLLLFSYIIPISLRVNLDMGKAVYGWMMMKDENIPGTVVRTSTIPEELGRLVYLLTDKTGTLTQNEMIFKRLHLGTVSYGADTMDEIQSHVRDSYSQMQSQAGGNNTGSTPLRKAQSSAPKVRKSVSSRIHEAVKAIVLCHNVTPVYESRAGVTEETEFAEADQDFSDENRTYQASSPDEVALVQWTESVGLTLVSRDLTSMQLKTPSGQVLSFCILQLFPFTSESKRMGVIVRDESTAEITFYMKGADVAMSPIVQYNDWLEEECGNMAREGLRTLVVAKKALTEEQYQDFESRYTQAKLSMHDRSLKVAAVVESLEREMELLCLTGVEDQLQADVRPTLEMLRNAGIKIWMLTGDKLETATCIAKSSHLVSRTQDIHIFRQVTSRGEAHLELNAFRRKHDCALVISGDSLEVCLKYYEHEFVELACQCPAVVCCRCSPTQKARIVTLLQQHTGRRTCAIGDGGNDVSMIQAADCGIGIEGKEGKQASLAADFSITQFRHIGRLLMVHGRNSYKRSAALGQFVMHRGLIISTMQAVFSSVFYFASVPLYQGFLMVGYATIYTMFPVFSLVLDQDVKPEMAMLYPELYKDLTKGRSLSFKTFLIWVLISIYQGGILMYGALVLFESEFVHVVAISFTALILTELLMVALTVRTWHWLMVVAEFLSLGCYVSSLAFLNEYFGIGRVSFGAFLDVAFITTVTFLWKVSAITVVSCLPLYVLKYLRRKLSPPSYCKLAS
Chain of UniProt O75808 (O75808 whole entry, looked up): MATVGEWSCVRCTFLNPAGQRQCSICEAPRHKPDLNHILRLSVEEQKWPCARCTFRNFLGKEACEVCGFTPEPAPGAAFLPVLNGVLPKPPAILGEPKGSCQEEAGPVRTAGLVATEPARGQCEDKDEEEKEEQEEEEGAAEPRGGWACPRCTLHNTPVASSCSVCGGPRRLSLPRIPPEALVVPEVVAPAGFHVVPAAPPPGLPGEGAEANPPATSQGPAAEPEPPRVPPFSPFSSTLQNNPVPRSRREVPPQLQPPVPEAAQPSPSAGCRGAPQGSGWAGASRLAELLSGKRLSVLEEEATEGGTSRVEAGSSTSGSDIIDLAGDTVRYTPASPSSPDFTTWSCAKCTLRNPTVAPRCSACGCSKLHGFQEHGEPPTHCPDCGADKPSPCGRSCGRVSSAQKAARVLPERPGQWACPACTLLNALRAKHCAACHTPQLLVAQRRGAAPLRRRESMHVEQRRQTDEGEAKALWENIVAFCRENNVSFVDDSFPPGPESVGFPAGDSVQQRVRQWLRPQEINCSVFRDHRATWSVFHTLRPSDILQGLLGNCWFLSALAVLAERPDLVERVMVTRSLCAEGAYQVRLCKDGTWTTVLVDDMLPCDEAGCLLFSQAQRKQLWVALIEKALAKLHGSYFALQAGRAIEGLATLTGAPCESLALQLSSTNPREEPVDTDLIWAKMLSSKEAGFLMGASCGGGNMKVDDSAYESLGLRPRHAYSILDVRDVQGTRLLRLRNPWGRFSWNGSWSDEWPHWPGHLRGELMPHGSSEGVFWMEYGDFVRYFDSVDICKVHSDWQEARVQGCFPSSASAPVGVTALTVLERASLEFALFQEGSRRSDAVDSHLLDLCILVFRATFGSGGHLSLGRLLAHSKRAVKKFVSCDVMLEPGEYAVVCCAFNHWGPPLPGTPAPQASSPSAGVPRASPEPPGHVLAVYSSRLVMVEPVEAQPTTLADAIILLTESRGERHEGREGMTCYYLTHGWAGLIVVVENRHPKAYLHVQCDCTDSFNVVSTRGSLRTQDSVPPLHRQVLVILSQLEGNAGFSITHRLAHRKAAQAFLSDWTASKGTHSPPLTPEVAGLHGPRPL
Chain of UniProt P50750 (P50750 whole entry, looked up): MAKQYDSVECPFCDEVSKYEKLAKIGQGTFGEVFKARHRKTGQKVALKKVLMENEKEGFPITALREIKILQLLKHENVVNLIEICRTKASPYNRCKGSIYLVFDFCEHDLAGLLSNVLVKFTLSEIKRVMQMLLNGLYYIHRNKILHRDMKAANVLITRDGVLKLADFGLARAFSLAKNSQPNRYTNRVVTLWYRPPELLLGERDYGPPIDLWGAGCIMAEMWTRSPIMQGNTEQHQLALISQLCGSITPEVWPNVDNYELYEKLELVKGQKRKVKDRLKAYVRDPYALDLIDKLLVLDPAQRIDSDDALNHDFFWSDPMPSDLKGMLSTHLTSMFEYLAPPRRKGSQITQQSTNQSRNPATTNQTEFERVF
Chain of UniProt Q13111 (Q13111 whole entry, looked up): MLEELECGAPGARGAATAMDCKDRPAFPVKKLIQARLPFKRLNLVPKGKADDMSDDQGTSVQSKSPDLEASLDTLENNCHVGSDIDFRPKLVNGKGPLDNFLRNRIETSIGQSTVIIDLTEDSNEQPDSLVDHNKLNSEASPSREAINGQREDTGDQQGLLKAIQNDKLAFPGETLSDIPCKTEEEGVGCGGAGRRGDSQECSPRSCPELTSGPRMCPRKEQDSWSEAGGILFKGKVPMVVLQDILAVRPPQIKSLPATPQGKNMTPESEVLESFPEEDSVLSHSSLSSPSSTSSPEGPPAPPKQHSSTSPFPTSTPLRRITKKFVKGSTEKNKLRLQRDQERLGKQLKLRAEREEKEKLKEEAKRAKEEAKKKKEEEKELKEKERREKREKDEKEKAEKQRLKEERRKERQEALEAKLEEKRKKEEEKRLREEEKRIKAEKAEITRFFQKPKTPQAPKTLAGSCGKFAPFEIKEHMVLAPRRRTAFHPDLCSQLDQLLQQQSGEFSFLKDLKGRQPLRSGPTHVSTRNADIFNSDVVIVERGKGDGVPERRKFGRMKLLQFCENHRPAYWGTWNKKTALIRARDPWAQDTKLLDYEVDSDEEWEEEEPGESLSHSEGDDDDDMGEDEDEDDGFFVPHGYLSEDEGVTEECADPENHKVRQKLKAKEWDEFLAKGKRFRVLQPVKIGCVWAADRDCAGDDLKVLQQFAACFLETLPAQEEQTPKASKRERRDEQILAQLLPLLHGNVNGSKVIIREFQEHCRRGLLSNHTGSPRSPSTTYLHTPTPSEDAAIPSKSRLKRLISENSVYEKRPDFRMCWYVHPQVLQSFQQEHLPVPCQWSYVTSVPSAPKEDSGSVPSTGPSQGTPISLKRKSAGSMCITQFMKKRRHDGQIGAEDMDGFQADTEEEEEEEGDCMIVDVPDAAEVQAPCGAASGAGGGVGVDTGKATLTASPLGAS
Chain of UniProt Q96JB5 (Q96JB5 whole entry, looked up): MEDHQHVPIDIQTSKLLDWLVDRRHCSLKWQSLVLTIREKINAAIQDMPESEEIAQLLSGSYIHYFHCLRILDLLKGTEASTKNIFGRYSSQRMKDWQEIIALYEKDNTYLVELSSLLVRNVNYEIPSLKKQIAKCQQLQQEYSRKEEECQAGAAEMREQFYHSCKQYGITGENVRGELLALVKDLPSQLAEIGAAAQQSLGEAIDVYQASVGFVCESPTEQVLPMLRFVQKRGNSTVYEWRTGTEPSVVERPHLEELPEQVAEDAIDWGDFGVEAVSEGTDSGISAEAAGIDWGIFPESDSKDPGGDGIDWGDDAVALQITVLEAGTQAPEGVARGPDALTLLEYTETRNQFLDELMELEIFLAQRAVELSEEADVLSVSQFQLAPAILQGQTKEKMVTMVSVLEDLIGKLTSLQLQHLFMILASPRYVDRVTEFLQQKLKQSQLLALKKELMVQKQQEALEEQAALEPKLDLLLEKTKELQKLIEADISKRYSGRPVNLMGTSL
Chain of UniProt P45973 (P45973 whole entry, looked up): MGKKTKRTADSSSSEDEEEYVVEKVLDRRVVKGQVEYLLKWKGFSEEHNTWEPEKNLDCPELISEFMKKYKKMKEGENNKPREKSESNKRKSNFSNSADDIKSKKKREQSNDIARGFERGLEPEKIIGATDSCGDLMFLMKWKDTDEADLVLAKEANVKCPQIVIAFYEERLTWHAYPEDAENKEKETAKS

Target	log2 fold change [1]	log2 fold change [2]	log2 fold change [3]	log2 fold change [4]	log2 fold change [5]	log2 fold change [6]	log2 fold change [7]	log2 fold change [8]	log2 fold change [9]	log2 fold change [10]	log2 fold change [11]	log2 fold change [12]	log2 fold change [13]	log2 fold change [14]	log2 fold change [15]	log2 fold change [16]	log2 fold change [17]	log2 fold change [18]	log2 fold change [19]	log2 fold change [20]
CDC45 isoform 3 (UniProt O75419)	0.009	0.042	-0.015	-0.05	-0.017	-0.05	-0.096	-0.04	0.007	0.027	0.031	-0.138	0.031	0.028	-0.017	0.001	0.019	0.023	0.009	-0.034
CCT6A (UniProt P40227)	-0.026	-0.005	-0.03	-0.006	0.024	0.011	-0.024	-0.002	-0.004	-0.001	0.027	0.025	0.006	-0.018	-0.001	-0.015	-0.024	0.012	-0.003	-0.021
CDK5RAP3 isoform 4 (UniProt Q96JB5)	0.023	0.013	0.022	-0.008	-0.051	0.029	-0.313 (active)	0.216	-0.002	-0.021	-0.118	0.038	-0.007	-0.021	0.021	0.007	0.094	0.006	0.026	-0.024
CHAF1A (UniProt Q13111)	0.005	0.005	0.006	0.029	0.003	-0.009	0.029	0.004	0.038	-0.016	-0.003	-0.089	-0.019	0.02	0.038	0.003	0.063	-0.107	-0.01	-0.065
AURKA (UniProt O14965)	0.088	0.068	0.763 (active)	-0.062	-0.015	-0.009	0.719 (active)	0.096	0.008	0.028	-0.006	0.03	0.586	0.425	0.094	-0.068	0.002	0.436	-0.023	-0.101
CDK9 isoform 2 (UniProt P50750)	-0.117	-0.064	-0.025	0.009	0.002	0.175	-0.203	0.079	0.005	0.34 (active)	0.578 (active)	-0.042	0.024	0.392 (active)	0.016	-0.008	-0.033	-0.003	0.191	0.008
CCNY (UniProt Q8ND76)	-0.011	0	-0.016	-0.148	0.036	-0.103	0.032	0.037	0.063	0.025	0.001	-0.139	-0.015	0.011	0.04	0.023	-0.085	0.037	0.008	-0.091
BRD2 isoform 2 (UniProt P25440)	0.033	-0.153	-0.053	0.548 (active)	0.369	0.042	0.617 (active)	-0.066	-0.047	-0.1	0.06	0.002	0.059	-0.187	0.068	0.084	-0.118	0	0.019	-0.009
ATP6V1B1 (UniProt P15313)	-0.009	-0.013	-0.012	0.016	0.03	0.006	-0.288 (active)	0.158	-0.006	0.006	-0.118	0.095	0.018	-0.005	0.031	-0.032	0.017	0.023	0.009	-0.033
BCKDK (UniProt O14874)	-0.036	0.002	-0.028	0.203	-0.037	0.067	-0.033	0.059	0.031	0.028	0.029	-0.117	-0.005	0.029	-0.098	-0.061	0.066	0.023	-0.027	0.053
CBX5 (UniProt P45973)	0.028	0.026	-0.025	0.018	0.016	-0.073	-0.215 (active)	0.066	0.001	0.016	-0.07	0.037	0.073	-0.011	0.021	-0.035	-0.007	-0.054	0.021	0.009
C3 (UniProt P01024)	-0.02	0.042	0.059	0.07	0.009	-0.096	-0.134	0.039	0.001	0.014	-0.027	0.051	0.041	0.01	0.008	0	0.054	-0.031	-0.005	0.05
CAPN15 (UniProt O75808)	0.04	-0.046	0.077	-0.007	0.027	0.013	0.037	0.016	0.032	-0.091	-0.01	-0.043	0.001	-0.014	0.19	-0.029	0.03	-0.03	0.024	-0.024
ATP9B (UniProt O43861)	-0.046	0.02	-0.024	-0.081	-0.051	-0.015	-0.07	0.189	0.046	-0.071	-0.076	0.048	0.044	-0.117	-0.018	0.068	0.012	-0.081	0.16	-0.015
ATG4B (UniProt Q9Y4P1)	0.036	0.04	0.047	0.012	-0.05	0.008	0.148	-0.105	0.043	0.039	0.052	-0.129	0.025	0	-0.025	0	-0.018	0.053	0.02	-0.071
